Here are results for 14 compounds from PubChem BioAssay (NCATS).

Values without a mark were called inactive. Results filed as inconclusive are left out. The source made the active and inactive calls. Unless noted, calls follow the shape of the dose curve; as a rule, active = well fitted curve in the direction sought with a large enough effect; inconclusive = small, poorly fitted or top-dose-only effect, or another doubt; inactive = no such curve, though single readings can be large; an effect the other way counts as inactive or inconclusive. Where only a bound is given, the exact number is not on record here.

Assay [1] is described as follows: Cell Viability - BJ (AID 421; calls by dose curve;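 also: potency is read from the fitted curve at half-maximal effect; cells exposed to compound for 40 hours at 37 °C before readout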). To be noted: BJ fibroblast viability, qHTS. The method in brief: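 Quantitative HTS: ATP depletion in BJ cells after 40 hr compound exposure in complete culture medium, detected with CellTiter-Glo; AC50 from standard Hill fits.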
Assay [2] in a line: Cell Viability - Jurkat (AID 426;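 active = dose-dependent loss of cell ATP signal giving a full or clear fitted curve, ranked by lower potency value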; also: potency is read from the fitted curve at half-maximal effect). The settings on record: qHTS. In outline:
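Seed 5000 Jurkat E6-1 cells/well; add compound; incubate 40 hr at 37 °C; add CellTiter-Glo; wait 20 min at room temperature; read luminescence. Fit concentration-response with Hill equation for AC50.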

The nature of assay [3]: Cell Viability - Hek293 (AID 427;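 active = compounds whose dose-response curve shows a full or clear partial loss of cell viability, called from curve shape rather than a numeric limit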;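 also: potency is read from the fitted curve at half-maximal effect; cells exposed to compound for 40 hours at 37 °C before reading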). To be noted: qHTS. The method in brief: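 AC50 values derive from Hill-modelled concentration-response of ATP-based luminescence, normalized between DMSO-only and 100 uM tamoxifen controls. Cells were exposed in complete culture medium for 40 hr at 37 °C before detection.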
The nature of assay [4]: Cell Viability - HepG2 (AID 433; calls by dose curve;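 also: potency is read from the fitted curve at half-maximal effect; potency for ATP loss meaning cytotoxicity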). To be noted: qHTS. In outline: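 HepG2 hepatocellular carcinoma cells (1500/well) were treated with compounds for 40 h at 37 °C in complete medium; intracellular ATP was read by CellTiter-Glo luminescence. Data were normalized to DMSO and 100 uM tamoxifen, and AC50 came from Hill fits.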
Assay [5] is described as follows: Cell Viability - MRC5 (AID 434; calls by dose curve;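 also: potency is read from the fitted curve at half-maximal effect; potency reflects cytotoxicity seen as loss of intracellular ATP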). The settings on record: MRC5 lung fibroblast viability, qHTS. In outline:
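MRC5 normal human lung fibroblasts, 1500 cells/well, exposed to compound for 40 hr at 37 C. Cellular ATP was read by CellTiter-Glo luminescence; data normalized to DMSO and 100 uM tamoxifen, with AC50 from Hill fits.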

A short description of assay [6]: Cell Viability - SK-N-SH (AID 435; calls by dose curve;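 also: potency is read from the fitted curve at half-maximal effect; compound exposure lasted 40 h at 37 °C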). To be noted: SK-N-SH neuroblastoma cell viability qHTS. In outline: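 SK-N-SH human neuroblastoma cells (1500/well) were exposed to compounds in complete medium for 40 h at 37 °C, and intracellular ATP was then measured by CellTiter-Glo luminescence. AC50 was taken from Hill fits, normalized to DMSO and 100 uM tamoxifen.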
The target in assay [7] is Mitogen-activated protein kinase 10 (Mus musculus) (UniProt Q61831). Nature of the assay: JNK3 AlphaScreen Assay (AID 530; active = well fitted curve in either direction with a large enough effect, not every such curve was filed as active;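 also: kinase came from lysate of stimulated human HepG2 cells; signal reports phosphorylation of biotinylated GST-cJun 1-79 at Ser73 with 10 µM ATP; % is scaled to controls: 0 for no effect and ±100 for the full control effect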). To be noted: JNK3 lysate, c-Jun phosphorylation; series mostly up to 25.6 µM. The method in brief:
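qHTS format: compounds tested as titrations against IL-1beta/TNF-alpha-activated HepG2 lysate JNK3 with biotin-GST-cJun substrate and 10 uM ATP at room temperature. Loss of anti-phospho-cJun AlphaScreen signal indicates inhibition.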

Assay [8] in a line: Cell Viability - N2a (AID 540).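 Also: plate controls were DMSO alone for no effect and tamoxifen control for full effect; nearly all actives have a fitted effect of over 45% in size.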 To be noted: N2a mouse neuroblastoma cell viability; series mostly up to 92.2 µM. The method in brief:
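First, 1500 N2a cells per well incubate 5 hr at 37 °C; next, compounds are added and incubated 40 hr at 37 °C; finally CellTiter-Glo is added and luminescence read after 20 min, with AC50 derived by Hill modeling.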

Assay [9] is described as follows: Cell Viability - NIH 3T3 (AID 541).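 Also: plate controls were DMSO alone for no effect and tamoxifen positive control for full effect; nearly all actives have a fitted effect of over 25% in size.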 The settings on record: NIH 3T3 cell viability, qHTS; series mostly up to 92.2 µM. In outline:
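AC50 values reflect concentration-dependent loss of intracellular ATP in NIH 3T3 cells after 40 hr treatment in complete culture medium, quantified by luciferase-based luminescence.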

A short description of assay [10]: Cell Viability - HUV-EC-C (AID 542). Also: % is scaled to controls: 0 for no effect and ±100 for the full control effect; nearly all actives have a fitted effect of over 35% in size. To be noted: HUV-EC-C endothelial cell viability, qHTS; series mostly up to 92.2 µM. The method in brief: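 Decrease in cellular ATP, quantified by luciferase luminescence, reflects toxicity in normal human vascular endothelial HUV-EC-C cells given compound for 40 hr in complete culture medium. Values are AC50s from concentration-response curves.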

Assay [11] can be described thus: Cell Viability - H-4-II-E (AID 543). Also: % is scaled to controls: 0 for no effect and ±100 for the full control effect; nearly all actives have a fitted effect of over 35% in size. The settings on record: H-4-II-E rat hepatoma viability; series mostly up to 92.2 µM. In outline: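 Here, cytotoxicity is measured in the rat hepatoma line H-4-II-E as loss of intracellular ATP after 40 hr compound treatment, detected by luciferase luminescence.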
A short description of assay [12]: Cell Viability - Renal Proximal Tubule (AID 545).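 Also: 0% = DMSO only and -100% = 100 µM tamoxifen; nearly all actives have a fitted effect of over 40% in size.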 The settings on record: renal proximal tubule cells viability, primary cells of rat origin; series mostly up to 91.7 µM. The method in brief:
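Primary rat renal proximal tubule cells (1000/well) were treated with compounds for 40 hr at 37 °C in complete medium. Intracellular ATP was measured by CellTiter-Glo luminescence, and AC50 values came from Hill-equation fits of concentration-response data.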

Assay [13] can be described thus: Cell Viability - Mesenchymal (AID 546).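 Also: cells exposed to compound for 40 hours before reading; 0% = DMSO only and -100% = 100 µM tamoxifen.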 The settings on record: mesenchymal cells viability, qHTS; series mostly up to 91.7 µM. In outline:
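Human kidney mesenchymal cells from normal renal glomeruli, 1000 cells/well, rested 5 hr at 37 °C, then treated 40 hr at 37 °C in complete medium. Cellular ATP read by CellTiter-Glo luminescence; AC50 from Hill-equation fits.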

For assay [14], the target named is Cytochrome P450 1A2 (Homo sapiens) (UniProt P05177). As to the kind of experiment: p450-cyp1a2 (AID 410; calls by dose curve; also: potency is read from the fitted curve at half-maximal effect). The settings on record: recombinant CYP1A2, luciferin-ME demethylation, luminescence; series mostly up to 25.6 µM. In outline:
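Inhibition was calculated relative to 57 uM furafylline (full inhibition). The reaction used human CYP1A2 at 20nM with Luciferin-ME at its Km, 100uM, driven by an NADPH-regenerating system for 60 min at room temperature.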

Assay [15] is described as follows: Stat Signaling Pathway (AID 446; active = well fitted curve in either direction with a large enough effect, not every such curve was filed as active;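 also: ME-180 cervical cancer cells given 40 pM IL-6 alongside compound; SIE-controlled beta-lactamase reporter measured as 460/530 nm FRET emission ratio; % is scaled to controls: 0 for no effect and ±100 for the full control effect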). To be noted: ME-180 SIE beta-lactamase reporter, IL-6 stimulated, 5 h; series mostly up to 17.2 µM. In outline:
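IL-6/STAT signaling read in ME-180 cells via an SIE beta-lactamase reporter. Stimulus was 40 pM IL-6 (its AC50) for 5 hrs, so both activation and inhibition register.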

Assay [16] concerns the target Glucocorticoid receptor (Homo sapiens) (UniProt P04150). As to the kind of experiment: GR-GFP Redistribution (AID 450;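 active = compounds whose dose series gives a full or clear partial fitted curve of increased nuclear translocation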; also: potency is read from the fitted curve at half-maximal effect). To be noted: U2OS GR-GFP nuclear translocation, laser cytometry, 2 h.
Assay [17] has the same target. Nature of the assay: GR-EFC Redistribution (AID 451; calls by dose curve; also: potency is read from the fitted curve at half-maximal effect). To be noted: CHO-K1 GR-EFC translocation, beta-gal luminescence, 2 h. The method in brief:
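CHO-K1 cells expressing nuclear EA and GR-ED fragments of b-gal; compounds titrated up to 46 uM final, 2 h at 37 C. GR nuclear translocation read as complemented b-gal luminescence after 1 h RT detection.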

Assay [18] can be described thus: AP1 Signaling Pathway (AID 357; active = well fitted curve in either direction with a large enough effect, not every such curve was filed as active; also: % is scaled to controls: 0 for no effect and ±100 for the full control effect). The settings on record: ME-180 (cervical carcinoma) AP-1-bla reporter, EGF-induced, beta-lactamase ratio, 5 h; series mostly up to 17.2 µM. In outline: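 AP-1-bla ME-180 cells with beta-lactamase reporter under AP-1 response element, stimulated with EC50 EGF; compounds titrated, 5 hours at 37 degrees Celsius. CCF4 read at 460/530 nm ratio; positive and negative modulators judged by AC50.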

Assay [19] is described as follows: NFAT Signaling Pathway (AID 444; active = well fitted curve in either direction with a large enough effect, not every such curve was filed as active;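 also: carbachol stimulus at about its EC50 of 1 µM final; % is scaled to controls: 0 for no effect and ±100 for the full control effect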). The settings on record: Jurkat NFAT-bla M1, carbachol, beta-lactamase ratio, 5 h; at 17.2 µM (top of the series) unless noted. In outline:
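Jurkat cells with NFAT-driven β-lactamase reporter and co-expressed M1 receptor, stimulated with carbachol (final 1 uM, ~EC50), compound titration, 5 h at 37 °C. CCF4 loaded 1 h at RT; 460/530 nm ratio gave %activity and AC50.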

Glucocorticoid receptor (Homo sapiens), sequence (P04150 whole entry, looked up): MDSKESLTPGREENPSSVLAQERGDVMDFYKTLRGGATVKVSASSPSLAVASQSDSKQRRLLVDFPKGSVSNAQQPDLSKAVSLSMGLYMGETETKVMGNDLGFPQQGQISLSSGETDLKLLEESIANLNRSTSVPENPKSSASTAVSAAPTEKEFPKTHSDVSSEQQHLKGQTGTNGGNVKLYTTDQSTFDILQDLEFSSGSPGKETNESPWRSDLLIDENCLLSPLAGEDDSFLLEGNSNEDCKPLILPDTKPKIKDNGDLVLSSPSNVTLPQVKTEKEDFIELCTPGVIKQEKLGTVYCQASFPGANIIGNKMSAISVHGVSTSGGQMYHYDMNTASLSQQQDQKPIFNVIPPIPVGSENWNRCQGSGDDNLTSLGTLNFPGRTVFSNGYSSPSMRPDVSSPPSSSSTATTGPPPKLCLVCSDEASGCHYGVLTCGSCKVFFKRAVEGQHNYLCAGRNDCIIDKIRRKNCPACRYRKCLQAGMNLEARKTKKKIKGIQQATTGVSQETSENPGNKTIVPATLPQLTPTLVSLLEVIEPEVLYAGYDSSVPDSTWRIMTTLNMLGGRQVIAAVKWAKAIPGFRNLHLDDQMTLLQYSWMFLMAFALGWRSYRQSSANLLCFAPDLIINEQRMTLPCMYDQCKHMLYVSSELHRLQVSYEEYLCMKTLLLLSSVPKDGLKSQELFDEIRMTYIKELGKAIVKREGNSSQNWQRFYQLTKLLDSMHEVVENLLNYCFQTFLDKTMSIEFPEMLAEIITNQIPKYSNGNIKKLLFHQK
Cytochrome P450 1A2 (Homo sapiens), sequence (P05177 whole entry, looked up): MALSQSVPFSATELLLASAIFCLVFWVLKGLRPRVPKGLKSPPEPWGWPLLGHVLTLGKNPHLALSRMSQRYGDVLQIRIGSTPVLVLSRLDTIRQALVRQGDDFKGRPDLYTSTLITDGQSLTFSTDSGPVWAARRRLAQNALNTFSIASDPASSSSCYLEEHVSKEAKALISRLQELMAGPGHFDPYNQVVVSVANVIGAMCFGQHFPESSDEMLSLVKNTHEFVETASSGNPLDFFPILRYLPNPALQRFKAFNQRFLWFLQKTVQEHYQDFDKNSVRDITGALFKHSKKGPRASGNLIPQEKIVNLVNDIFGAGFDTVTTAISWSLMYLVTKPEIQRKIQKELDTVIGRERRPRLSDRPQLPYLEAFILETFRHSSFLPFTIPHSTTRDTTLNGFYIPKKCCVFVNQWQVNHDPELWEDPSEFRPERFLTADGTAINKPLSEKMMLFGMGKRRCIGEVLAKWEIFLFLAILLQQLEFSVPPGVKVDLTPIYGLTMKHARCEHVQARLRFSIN

For `CCCC(O)C(CC)CO` (configuration not stated), the Potency in assay [1], in assay [2], in assay [3], in [4], in [5] and in assay [6] was above 92 µM in each case. Besides, the result in assay [7], in assay [8], in assay [9], in [10], in [11] and in assay [12] was inactive. Also, the compound was called inactive in [13].

For the compound `C=CCNC(N)=S`, the Potency in assay [1], in [2], in [3], in assay [4], in assay [5] and in assay [6] was above 92 µM throughout. Also, the compound was classed as inactive in assay [7], in assay [8], in [9], in assay [10], in assay [11] and in [12]. Moreover, in assay [13], the compound was called inactive.

Consider `CCCCCC(N)=O`, for which the Potency in assay [1], in assay [2], in [3], in assay [4], in [5] and in assay [6] was above 92 µM each time. Further, the result in assay [7], in assay [8], in assay [9], in assay [10], in assay [11] and in assay [12] was inactive. The call in [13] was inactive.

For `CC[N+](C)(CC)CCOC(=O)C1c2ccccc2Oc2ccccc21`, the Potency in assay [14] was 10 µM (active). Also, the compound was called inactive in assay [15] and in assay [7].

For the compound `O=C(c1ccccc1)C(O)c1ccccc1` (configuration not stated), the Potency in [1], in [2], in assay [3], in assay [4], in [5] and in [6] was above 92 µM in each case. Also, the compound was called inactive in assay [7], in assay [8], in assay [9], in assay [10], in assay [11] and in [12]. In assay [13], the call was inactive.

Take `C[C@@H](N)C(=O)O`: the Potency in assay [16] and in assay [17] was above 46 µM throughout. The call in assay [7] was inactive.

As to `CCCCC1(COC(=O)CCC(=O)O)C(=O)N(c2ccccc2)N(c2ccccc2)C1=O`, the outcome in [18], in [15] and in [7] was inactive. The activity change, negative = inhibition in [19] was 11.7%.

As for `Cc1c(NC(=O)c2cccnc2)c(=O)n(-c2ccccc2)n1C`, the outcome in [18], in assay [15] and in assay [7] was inactive. Also, in assay [19], the activity change, negative = inhibition was -13.6%. For the same compound, the Potency in assay [16] and in assay [17] was above 20.6 µM throughout.

With `O=C1C(c2[nH]c3ccccc3c2O)=Nc2ccccc21`, the Potency in [1], in assay [2], in assay [3], in assay [4], in assay [5] and in [6] was above 92 µM in each case. Moreover, the result in [8], in [10], in assay [11], in [12] and in assay [13] was inactive.

On to `NC(N)=NCCN1CCCCCCC1`, for which the outcome in assay [18], in assay [15] and in assay [7] was inactive. Besides, in [19], the activity change, negative = inhibition was -13.3%. Besides, the Potency in [16] and in assay [17] was above 20.6 µM each time.

For the compound `CCCCCCCC(=O)OCC(COC(=O)CCCCCCC)OC(=O)CCCCCCC`, the Potency in assay [1], in assay [2], in assay [3], in [4], in [5] and in assay [6] was above 92 µM in each case. Moreover, the outcome in assay [7], in [8], in assay [9], in assay [10], in assay [11] and in [12] was inactive. In addition, the call in [13] was inactive.

As to `CC(=O)Nc1cccc(O)c1`, the Potency in assay [1], in assay [2], in assay [3], in [4], in assay [5] and in assay [6] was above 92 µM each time. Also, the call in assay [7], in assay [8], in [9], in assay [10], in assay [11] and in [12] was inactive. Moreover, the call in assay [13] was inactive.

For `O=C(O)CCCCC1CCSS1` (configuration not stated), the Potency in assay [1], in [2], in [3], in assay [4], in assay [5] and in assay [6] was above 92 µM throughout. The outcome in assay [7], in [8], in assay [9], in assay [10], in [11] and in [12] was inactive. For the same compound, the call in assay [13] was inactive.

Consider `CC1CC(OC(=O)c2ccccc2O)CC(C)(C)C1` (configuration not stated), for which the Potency in assay [1], in assay [2], in [3], in [4], in assay [5] and in assay [6] was above 92 µM each time. For the same compound, the outcome in assay [7], in assay [8], in [9], in [10], in assay [11] and in [12] was inactive. Moreover, in assay [13], the compound was called inactive.
